# Screens from PubChem BioAssay.
# The list is not random: actives were taken first. Their share in the collection is about 10%.
# HPGD inh: HPGD (human) dehydrogenase inhibition; Potency, µM, usual class: inhibitors; 150,000 compounds, 4.3% hits; AID 894; purified HPGD, NADH fluorescence kinetic, PGE2 substrate
# Target sequence (P15428 whole entry, looked up): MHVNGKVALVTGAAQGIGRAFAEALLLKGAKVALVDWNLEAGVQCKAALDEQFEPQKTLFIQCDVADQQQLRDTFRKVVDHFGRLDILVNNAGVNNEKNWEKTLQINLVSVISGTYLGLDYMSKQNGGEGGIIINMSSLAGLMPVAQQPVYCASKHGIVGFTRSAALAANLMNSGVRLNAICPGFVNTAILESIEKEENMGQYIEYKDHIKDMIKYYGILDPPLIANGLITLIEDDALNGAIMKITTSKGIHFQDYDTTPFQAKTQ
#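 20 nM HPGD preincubated 15 min at room temperature with compound in 50 mM Tris-HCl pH 8, 0.01% Tween 20. Started with 1 mM NAD+ and 30 uM prostaglandin E2; NADH fluorescence (360/450 nm) read 5 times over 30-s intervals, last minus first.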
# PNC assembly inh: blocks assembly of the perinucleolar compartment | PC3M PTB-GFP, PNC prevalence imaging, 16 h; hits give low values | activity change (PNC), negative = inhibition, % at 10 µM | 140,000 compounds, 3.1% hits | AID 2417;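 active means readout at or below -70, meaning at least 70% loss of cells showing the perinucleolar compartment, a nuclear body marking cancer cells; inconclusive means readout between -30 and a set limit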
#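 PC3M cells stably expressing PTB-GFP, 750–1000 cells/well, treated 16 h at 37 °C with compound (23 nl of library stock), in duplicate. After paraformaldehyde fixation and Hoechst stain, imaged at 20x; PNC prevalence scored by image analysis.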
# KinaseGlo FLuc: blocks Kinase-Glo luciferase, a counter-screen artifact; Kinase-Glo luciferase, ATP luminescence, 8 min; Potency, µM (top dose mostly 38.3 µM), actives largely listed as inhibitors; 200,000 compounds, 0.28% hits; active means well fitted inhibition curve with a large enough effect; inconclusive means small, poorly fitted or top-dose-only effect; further: nearly all actives have a fitted effect of over 60% in size
#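 Light output from Kinase-Glo luciferase with luciferin and 10 uM ATP in 50 mM imidazole pH 7.2, KCl, MgCl2, Tween 20, BSA; compound pin-delivered, 8-min ambient incubation, then luminescence read.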
# IMPase inh: membrane-permeable compound that blocks inositol monophosphatase; 120,000 tested, under 10 active; inhibition (IP1 accumulation), % at 46.1 µM; P97697; AID 901; CHO-M1 cells, IP1 accumulation, HTRF TR-FRET ratio; active means well fitted curve in the direction sought with a large enough effect in the signal ratio, not every such curve was filed as active; inconclusive means small, poorly fitted or top-dose-only effect, or a change in a side signal; inactive means no such curve, though single readings can be large or run the other way; the % refers to the signal ratio;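 further: cells stimulated with carbachol in lithium chloride buffer; higher means more IMPase inhibition seen as more IP1 and lower FRET ratio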
# Target sequence (P97697 whole entry, looked up): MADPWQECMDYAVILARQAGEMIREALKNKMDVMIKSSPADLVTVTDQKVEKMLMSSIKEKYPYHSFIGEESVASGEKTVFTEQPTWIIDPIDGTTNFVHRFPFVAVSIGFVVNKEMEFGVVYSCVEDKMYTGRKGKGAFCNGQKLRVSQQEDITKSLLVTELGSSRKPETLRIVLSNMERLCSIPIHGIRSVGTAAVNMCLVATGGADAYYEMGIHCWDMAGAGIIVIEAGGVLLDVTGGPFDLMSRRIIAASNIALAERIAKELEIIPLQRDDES
#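 Seeded CHO-M1 cells were dosed with compound at up to 46 uM, stimulated with carbachol for 30 min, then lysed in IP-One detection reagents. Higher IP1 lowers the TR-FRET signal.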
# ALDH1A1 block: inhibitors of human aldehyde dehydrogenase 1A1; AID 1030; Purified ALDH1A1, NADH fluorescence, propionaldehyde substrate; P00352; 220,000 compounds, 7.3% hits; Potency, µM (series often up to 75.3 µM), most hits filed as inhibitors
# Lamin A splicing: changes lamin A minigene splicing in HeLa cells; 200,000 compounds, 0.01% hits; Potency, µM (titrated, usually from 46.1 µM), usual class: inhibitors; HeLa LMNA splicing GFP/RFP minigene ratio, 48 h; active means well fitted inhibition curve with a large enough effect in the signal ratio, with a control signal flat, not every such curve was filed as active; inconclusive means small, poorly fitted or top-dose-only effect, or effect the other way, or a change in a side signal; the % refers to the signal ratio
#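 Read-out is the ratio of GFP to DsRed2 object intensity, acquired by 488 nm laser-scanning cytometry on HeLa lamin A-EGFP minigene reporter cells. Compound incubation 48 hrs at 37 °C in Opti-MEM with 2% FBS; DMSO 0.5% final.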
# Hits are given with their value; - = inactive; ? = inconclusive; . = not tested or not shown; [ ] = remark or other dose. Unless noted, the call rests on the fitted dose curve; in most records, active means well fitted inhibition curve with a large enough effect (not every such curve was filed as active); inconclusive means small, poorly fitted or top-dose-only effect, or another doubt; inactive means no such curve, though single readings can be large or run the other way.
SMILES,HPGD inh,PNC assembly inh,KinaseGlo FLuc,IMPase inh,ALDH1A1 block,Lamin A splicing
Nn1c(Cc2cccc3ccccc23)nnc1SCCOc1ccc(F)cc1,?,-,-,.,-,-
O=C(O)[C@@H]1CN[C@@H](C(=O)O)C1,.,.,.,.,-,.
CC(C)N(Cc1ccccc1)C(=O)/C=C/c1ccccc1[N+](=O)[O-],.,.,-,.,5.6µM,?
Clc1cccc(Cl)c1C(Nc1nncs1)Nc1nncs1,-,.,-[7.66 µM],.,?,.
CCC(C)OC(=O)c1cc(C)nc2c(Br)cc(Br)cc12 (stereo not given),-,-100,-,-,-,-
CCC(C)(C)n1nnnc1CN1CCC(c2nc3ccc(C)cc3[nH]2)CC1,-,-,-,-,10µM,-
CC(C)(C)c1ccc(-c2nnc(SCCN3C(=O)c4ccccc4C3=O)o2)cc1,18µM,-,-,-,-,-
COc1cc(C(=S)N2CCC(C(N)=O)CC2)ccc1O,17.8µM,-,-,-,10µM,-
O=C(CSc1ccccn1)Nc1ccc2ccccc2c1,.,.,-,.,-,-
COCCNc1c([N+](=O)[O-])c(=O)n(-c2ccccc2)c2ccccc12,-,-,-,.,?,-
O=S(=O)(c1cccc2nsnc12)N1CCN(c2ccccc2F)CC1,.,.,-,.,22.4µM,?
CC1=CC(C)=Nc2ccccc2N1,-,-,-,-,?,-
COc1ccccc1NC(=O)CN(Cc1ccco1)C(=O)c1ccc(Cl)nc1,.,.,-,.,15.8µM,-
COc1ccc(OC)c2[nH]c(=O)c(CCNS(=O)(=O)c3ccccc3)cc12,-,?,-,-,7.08µM,-
Cc1ccc2nc(-c3ccccc3)c(CC(=O)O)c(C(=O)O)c2c1,.,.,-,.,-,-
CSC1=NC2(CCN(C(=O)NC3CCCCC3)CC2)N=C1c1ccc(C)cc1,.,.,.,.,.,-
Cc1nc(C)c(C(=O)NCc2ccccc2Cl)o1,25.1µM,-,-,-,22.4µM,?
Cc1ccc(C(=O)Nc2cc([N+](=O)[O-])ccc2C)cc1,.,.,-,.,-,.
CC1CC(C)CN(C(=O)COC(=O)CNS(=O)(=O)/C=C/c2ccccc2)C1 (stereo not given),-,-,-,-,-,-
O=C(c1cnccn1)N1CCC2(CCCN(c3ccc(-c4ccccc4)cc3)C2)CC1,-,.,-,.,?,.
COc1ccc(CCC(=O)NC2CC(=O)N(c3ccc(C)c(C)c3)C2)cc1 (stereo not given),.,.,.,.,.,-
CC(C)(C)c1csc(N/N=C/c2cccnc2)n1,.,.,-,.,25.1µM,?
CSc1ccc(OC2CCCCC2NS(=O)(=O)c2ccccc2)cc1 (stereo not given),-,-,-,.,1.3µM,?
CCOC(=O)N1CCN(C(=O)c2cccc(NS(=O)(=O)c3ccc(F)c(F)c3)c2)CC1,-,-89,-,.,-,-
CCCCCOC(=O)CSc1ncnc2c1sc1nc(N3CCOCC3)c3c(c12)CCCC3,.,.,.,-,.,.
SMILES,HPGD inh,PNC assembly inh,KinaseGlo FLuc,IMPase inh,ALDH1A1 block,Lamin A splicing
CCn1cc(C(=O)NCCCOC)c2cc(OC)c(OC)cc2c1=O,-,-,-,-,-,-
CC(=O)C1=C(O)C(=O)N(Cc2ccco2)C1c1ccccc1F (stereo not given),.,.,-,.,10µM,.
COc1ccccc1N1CCN(C(=O)c2ccc(CS(=O)(=O)c3ccccc3OC)o2)CC1,-,?,-,-,18µM,?
O=C(NC[C@H]1CCCCN1)c1cc(OCC(F)(F)F)ccc1OCC(F)(F)F,-,.,-,-,-,.
O=C(NCc1ccccc1)C(c1ccc(F)cc1)N(Cc1ccc2c(c1)OCO2)C(=O)Cn1nnc(-c2cccs2)n1 (stereo not given),-,-,-,-,25.1µM,-
CC1CCCN(C(=O)C2CCN(S(=O)(=O)c3cccc4cccnc34)CC2)C1 (stereo not given),14µM,-,-,-,?,-
O=C(c1ccc(Br)cc1)N1CCN(CCc2ccncc2)CC1,.,.,.,.,.,-
Cc1csc(SCC(=O)Nc2cccc(S(=O)(=O)N3CCCC3)c2)n1,-,-,-,-,25µM,-
COc1cccc([C@H]2Oc3ccc(OC)cc3/C(=N\O[C@@H](C)c3cn([C@H](CO)Cc4ccccc4)nn3)[C@@H]2O)c1,.,.,.,.,-[13.5 µM],.
Cc1cccn2c(=O)c(/C=C(\C#N)C(=O)NCc3ccco3)c(N3CCC(C(N)=O)CC3)nc12,-,-,-,-,?,-
COCCOc1cnn(-c2cc(Oc3ccc(C)cc3)ncn2)c(=O)c1Cl,-,-,-,-,?,-
CCC(C)NC(=O)CSc1nc2c(sc3ccccc32)c(=O)n1CCCN1CCOCC1 (stereo not given),?,-,-,-,-,-
Cc1ccc(S(=O)(=O)n2nc(-c3ccc(Cl)cc3)nc2NCc2ccco2)cc1,-,-,-,-,3.5µM,-
CCCOc1cc(C)c(S(=O)(=O)N2CCOCC2)cc1C,-,?,-,.,-,?
C=CCOC(=O)C1(C(NC(=O)OC)c2ccccc2)C(=O)Cc2ccccc21 (stereo not given),-,.,-,.,4.5µM,.
COc1ccccc1C(=O)Nc1cccc(C(=O)OCc2cc(=O)n3nc(C4CC4)sc3n2)c1,.,.,.,.,.,-
O=S(=O)(c1ccc2c(c1)oc1ccccc12)N1CCOCC1,-,-80.6,-,-,-,-
COc1ccc(CN(C(=O)CNC(=O)c2ccco2)C(C(=O)NC2CCCC2)c2ccco2)cc1 (stereo not given),-,?,-,-,0.4µM,-
COC(=O)c1nnc(C(=O)NCc2ccccc2)c2[nH]c3ccc(OC)cc3c12,-,.,-,.,-,.
COC(=O)c1ccccc1NC(=O)CSc1nc(N)cc(N)n1,-,-,-,-,25.1µM,-
CCC(=O)/C=C/C1C(C)=CCCC1(C)C (stereo not given),-,.,.,.,12.6µM,.
COc1ccc(CC(=O)NCc2nnc(SCC(=O)c3ccc(OC)cc3)n2C)cc1,.,.,-,.,-,.
COC(=O)c1sccc1NC(=O)CN(C)NS(=O)(=O)c1ccc(Cl)cc1,-,-,-,-,2.51µM,-
CCOC(=O)C1CCN(S(=O)(=O)c2ccc(OC)c(Cl)c2Cl)CC1,-,-,-,-,6.31µM,-
Cc1ccc(S(=O)(=O)Nc2cc3c(cc2N2CCOCC2)n(C)c(=O)n3C)c(C)c1,.,.,.,-,.,.
SMILES,HPGD inh,PNC assembly inh,KinaseGlo FLuc,IMPase inh,ALDH1A1 block,Lamin A splicing
CCN1C(=O)C(CC(=O)Nc2ccc(Br)cc2)N(CCCc2ccccc2)C1=S (stereo not given),-,-,-,-,12.6µM,?
CCN(CC(=O)Nc1ccc2c(c1)OCCO2)Cc1cc(=O)oc2c(C)c(C)ccc12,-,?,-,-,16µM,-
Cc1cc(C)c(S(=O)(=O)Nc2cc(Cl)c3oc4c(c3c2)C(=O)CCC4)cc1C,.,.,.,-,.,.
CN(C)/C=C1\C(=O)N(c2ccc([N+](=O)[O-])cc2)N=C1c1ccccc1,-,-,-,-,25µM,?
COc1ccc(C2SCCN2C(=S)Nc2ccc(Cl)cc2)cc1 (stereo not given),?,-,-,-,?,?
CCOc1cc2c3c(c1)C(C)=CC(C)(C)N3C(=O)C2=O,.,.,-,.,?,-
O=C1C2C3C=CC(C3=C(c3ccccc3)c3ccccc3)C2C(=O)N1CCO (stereo not given),-,-,-,-,?,-
